Shiga toxin inh: inhibitors of Shiga toxin in Vero cells | AID 2315 | Vero cells, Shiga toxin protein synthesis inhibition reporter | hit rate 9.2% among 290,000 | inhibition, % at 38.7 µM; in the data active = inhibition mostly above about 28%, no sharp cut-off; inactive = mostly below about 43%; also: 0% is about no effect
RE007 growth inh: less growth of the S. pombe RE007 Vpr strain. S. pombe RE007 Vpr strain, BacTiter-Glo ATP luminescence, 24 h. Potency, µM (doses to about 92.2 µM), for inactives: at the highest dose activity change, negative = less growth, usual class: inhibitors. hit rate 0.21% among 360,000. AID 651644; active = well fitted falling curve with a large enough effect; inconclusive = small, poorly fitted or top-dose-only effect; inactive = no such curve, though single readings can be large or run the other way; also: potency is read from the fitted curve at half-maximal effect; % is scaled to controls: 0 for no effect and ±100 for the full control effect; nearly all actives have a fitted effect of over 50% in size
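Fission yeast RE007 carrying one integrated HIV-1 vpr copy, seeded at OD 0.01 in PMG+AL medium with 23 nL pinned compound. Grown 24 h at 30 degrees; viability read by BacTiter-Glo luminescence after 5 min.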
Tb PYK inh: inhibitors of Trypanosoma brucei pyruvate kinase; Q57TT1; hit rate 0.12% among 410,000; Potency, µM (highest dose often 76.8 µM), inactives show at the highest dose activity, negative = inhibition, hits mostly inhibitors; AID 624173; TbPYK enzyme, Kinase-Glo Plus ATP luminescence, 45 min; also: potency is read from the fitted curve at half-maximal effect; % is scaled to controls: 0 for no effect and ±100 for the full control effect; nearly all actives have a fitted effect of over 50% in size
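TbPYK + substrate in 50 mM TEA pH 7.2, 100 mM KCl, 10 mM MgCl2, 0.05% BSA, 0.01% Tween-20; cpd pinned; ADP 130 uM final; 45 min RT; Kinase-Glo Plus 10 min; luminescence endpoint.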
Cycloheximide cs: counter-screen hit for Shiga toxin inhibitors, cycloheximide | max response, % | hit rate 12% among 300,000 | cell reporter, cycloheximide protein synthesis inhibition counterscreen; in the data active = max response mostly above about 13%, no sharp cut-off; inactive = mostly below about 14%; also: read at 38.3 µM for the half of the compounds with a filed dose; 0% is about no effect
LmPK inh: LmPK (Leishmania mexicana) enzyme inhibition. Q27686. purified LmPK, Kinase-Glo ATP luminescence, 1 h. Potency, µM (series often up to 57.5 µM), for inactives: at the top dose activity change, negative = inhibition, usual class: inhibitors. hit rate 0.37% among 290,000; also: potency is read from the fitted curve at half-maximal effect; % is scaled to controls: 0 for no effect and ±100 for the full control effect
Target sequence (Q27686 whole entry, looked up): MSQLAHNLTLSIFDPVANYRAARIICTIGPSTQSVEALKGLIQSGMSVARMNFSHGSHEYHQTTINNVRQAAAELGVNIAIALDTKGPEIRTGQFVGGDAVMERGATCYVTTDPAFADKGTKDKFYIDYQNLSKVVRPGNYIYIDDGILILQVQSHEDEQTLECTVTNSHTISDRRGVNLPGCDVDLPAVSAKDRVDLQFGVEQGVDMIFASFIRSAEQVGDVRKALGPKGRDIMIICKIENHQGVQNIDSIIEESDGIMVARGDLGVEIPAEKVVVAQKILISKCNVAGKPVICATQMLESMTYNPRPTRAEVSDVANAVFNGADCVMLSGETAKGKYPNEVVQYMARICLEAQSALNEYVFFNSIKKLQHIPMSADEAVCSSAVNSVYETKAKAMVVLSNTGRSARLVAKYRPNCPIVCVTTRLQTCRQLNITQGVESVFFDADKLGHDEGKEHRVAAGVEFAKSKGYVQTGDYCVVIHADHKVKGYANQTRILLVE
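Purified LmPK (0.1 nM) converted ADP (0.1 mM) to ATP with PEP (0.5 mM) in imidazole buffer pH 7.2 with KCl and MgCl2, 1 h at room temperature. ATP was read by Kinase-Glo luminescence; data normalized to uninhibited and no-enzyme controls.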
Giardia FBPA inh: Giardia lamblia aldolase inhibition; A8B2U2; purified Giardia FBPA; Potency, µM (highest dose often 59.6 µM), without a hit: top-dose activity, negative = inhibition, most hits filed as inhibitors; hit rate 0.71% among 290,000; also: potency is read from the fitted curve at half-maximal effect; % is scaled to controls: 0 for no effect and ±100 for the full control effect; nearly all actives have a fitted effect of over 55% in size
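40 nM FBPA preincubated 10 min at RT with compound (up to 57.5 uM final), then substrate plus GAPDH/TPI/NAD/arsenate coupling and diaphorase/resazurin added. Fluorescence read after 20 min at RT, 525/598 nm.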
* hit, by the source's call; ? = inconclusive; nt = no result given; + = active, no number; [ ] = remark or other dose. The full list was thinned out, with hits kept by preference. Unless noted, calls follow the shape of the dose curve; as a rule, active = well fitted curve in the direction sought with a large enough effect; inconclusive = small, poorly fitted or top-dose-only effect, or another doubt; inactive = no such curve, though single readings can be large; an effect the other way counts as inactive or inconclusive.

SMILES	Shiga toxin inh	RE007 growth inh	Tb PYK inh	Cycloheximide cs	LmPK inh	Giardia FBPA inh
Cc1cc(=O)[nH]c(SCc2nc3ccccc3s2)n1	14	17%	0%	16*	1%	11%
O=C(Oc1ccc(Oc2ccccc2)cc1)N1CCC(O)CC1	60*	-13%	-16%	52*	-3%	-9%
C[C@H](CO)N1C[C@H](C)[C@@H](CN(C)C(=O)Nc2ccccc2)Oc2c(NC(=O)C3CCCCC3)cccc2C1=O	nt	7%	0%	nt	nt	nt
COc1ccc(/C=C2/SC(=S)N(CC(=O)O)C2=O)cc1OCc1ccc(Cl)cc1	42*	-11%	-16%	33*	-3%	5%
CCn1c(/C=C/c2ccc(F)cc2)nc2ccccc2c1=O	nt	-4%	2%	1	1%	13%
CC(=O)N/N=C(\C)c1ccc2c(c1)OCCO2	12	0%	-2%	7	-4%	3%
COc1ccc(C(=O)Nc2nc(-c3nnn(-c4ccc(F)cc4F)c3C)ns2)cc1	nt	nt	1%	nt	nt	nt
Cc1ccc(CN(C)C(=O)c2cc(COc3ccc(F)cc3Cl)on2)o1	50*	-22%	?	31*	3%	-8%
NNC(=O)c1ccc(COc2ccc3ccccc3c2)o1	34*	-7%	-1%	19*	5%	-4%
COc1ccc(NC(=O)C2CC(c3ccccc3Cl)=NO2)cc1 (stereo not given)	30	-12%	10%	14*	0%	8%
COc1ccc(NC(=O)CNS(=O)(=O)c2ccccc2)cc1Cl	4	-1%	11%	14*	1%	-5%
CCn1nnnc1NC(=O)c1cccc(OC)c1	83*	3%	1%	32*	-3%	0%
N/C(=N\N=C/c1ccc(F)cc1)N/N=C\c1ccc(F)cc1	22	5%	-4%	11*	2%	-26%
O=C(O)c1cccc(N/N=C/c2sc(N3CCOCC3)nc2-c2ccccc2)c1	176*	-19%	-23%	128*	2%	20%
Cc1ccc(S(=O)(=O)c2nc(Nc3ccccc3)sc2Cl)cc1	-10	0%	-14%	1	-1%	-1%
Cc1cccc(Cn2nnc3c2C(=O)c2ccccc2C3=O)c1	+	-11%[3.69 µM]	nt	27*	-5%	?
Cn1cnnc1SCC(=O)c1cc2ccccc2o1	12	-26%	1%	10	8%	2%
Cc1ccc(N2C(=O)c3ccccc3C2Nc2ccccc2F)nc1 (stereo not given)	55*	-14%	1%	32*	6%	-15%
O=C(Oc1ccc(Cl)cc1)N1CCOCC1	27*	-3%	-29%	16*	1%	6%
Cc1nn2cc(-c3ncc(C(F)(F)F)cc3Cl)cnc2c1Br	57*	21%	-7%	20	-2%	-1%
O=[N+]([O-])c1cccc(/C=N/NC2=NCCCCC2)c1	62*	-3%	-3%	36*	-1%	4%
Cc1nc2c(cc(Oc3ccc(S(=O)(=O)N4CCOCC4)cn3)c3ccsc32)s1	113*	-14%	-8%	72*	-11%	?
CCCCOc1cccc(C(=O)N(Cc2sccc2C)C2CCS(=O)(=O)C2)c1 (stereo not given)	nt	nt	3%	nt	nt	nt
O=C(CN1C(=O)C2C3C=CC(C3)C2C1=O)Nc1ccc2c(c1)OCCO2 (stereo not given)	60*	11%	-2%	17	4%	1%
CSc1ccc(CN2CCN(C(=O)CC(C)C)CC2)cc1	nt	12%	3%	7	-4%	?
SMILES	Shiga toxin inh	RE007 growth inh	Tb PYK inh	Cycloheximide cs	LmPK inh	Giardia FBPA inh
CCNC(=S)NNC(=O)c1csc2c1CCC(C)C2 (stereo not given)	-10	-6%	-5%	6	0%	11%
COCCN(C(=O)CCc1ccc(OC)cc1)c1nnc(-c2ccncc2)s1	-13	1%	-1%	-6	10%	-15%
CC(C)(C)C(=O)NCCCC(=O)O	nt	nt	0%	nt	nt	nt
Cc1ccc(C(=O)c2coc3c2C(=O)C(=O)c2ccccc2-3)cc1	42*	?	-19%	32*	6%	2.8µM*
O=C(N/N=C/c1cn(-c2ccccc2)nc1-c1cccs1)c1ccncc1	50*	-8%	-3%	32*	0%	0%
Brc1cccc(-c2nnn3c2nc(NCc2ccc4c(c2)OCO4)c2ccccc23)c1	nt	nt	4%	nt	nt	nt
O=C1CC(c2ccc(F)cc2)CC(O)=C1C1NCCc2ccccc21 (stereo not given)	25	1%	6%	19*	3%	6%
COc1cccc2sc(Nc3nc(-c4ccncc4)cs3)nc12	25	-9%	-17%	11	5%	4%

High-throughput results (PubChem BioAssay)
